# Screens deposited in PubChem by National Center for Advancing Translational Sciences (NCATS).
# VDR inhibitor: blocks the human vitamin D receptor; P11473; VDR-SRC2-3 peptide fluorescence polarization, 2 h; Potency, µM, for the others: max response, negative = inhibition, actives largely listed as inhibitors; actives 0.93% (n = 400,000); AID 504847
#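 Reagent solutions, kept cold and dark, are dispensed first; compounds are then pinned in at 23 nl, plates briefly spun, and incubated 2 h at ambient temperature. Inhibition of VDR–SRC2-3 peptide binding is read by fluorescence polarization.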
# Sfp PPTase inh: Sfp phosphopantetheinyl transferase inhibition | Q9F4F7 | Biochemical Sfp PPTase activity, qHTS | Potency, µM, for inactives: largest response in the series, negative = inhibition, usual class: inhibitors | actives 3.5% (n = 310,000) | AID 1490;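 note: the enzyme is Sfp with the accession as filed and its product quenches rhodamine fluorescence; 0% = enzyme reaction without inhibitor and -100% = no enzyme wells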
#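 Fluorescence-quenching assay: 15 nM Sfp-PPTase preincubated 15 min at room temperature with compound, then 5 uM rhodamine-CoA and 12.5 uM BHQ-2-labelled YbbR peptide added. Fluorescence (ex 525/em 598 nm) read at start and after 30 min; difference gives rate.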
# Tau fibril ThT: tau fibrillization inhibition (ThT binding) | P10636 | recombinant tau K18 P301L, heparin-induced fibrillization, ThT fluorescence | Potency, µM (highest dose often 57.4 µM), without a hit: top-dose activity, negative = inhibition, usual class: inhibitors | actives 2.1% (n = 270,000) | AID 1460; note: nearly all actives have a fitted effect of over 55% in size
#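 Fibril formation assay: tau K18 P301L at 15 uM with trace Alexa 594 label, heparin inducer 20 uM, pH 7 sodium acetate buffer, 37 C for 6 hr; endpoint ThT signal.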
# PLK1 PBD block: PLK1 (human) polo-box domain binding inhibition. P53350. Plk1 PBD binding of FITC phosphopeptide, fluorescence polarization. Potency, µM, without a hit: max response, negative = inhibition, most hits filed as inhibitors. actives 2.8% (n = 360,000); note: series mostly up to about 57 µM; nearly all actives have a fitted effect of over 65% in size
# Target sequence (P53350 whole entry, looked up, the tested form may be a part): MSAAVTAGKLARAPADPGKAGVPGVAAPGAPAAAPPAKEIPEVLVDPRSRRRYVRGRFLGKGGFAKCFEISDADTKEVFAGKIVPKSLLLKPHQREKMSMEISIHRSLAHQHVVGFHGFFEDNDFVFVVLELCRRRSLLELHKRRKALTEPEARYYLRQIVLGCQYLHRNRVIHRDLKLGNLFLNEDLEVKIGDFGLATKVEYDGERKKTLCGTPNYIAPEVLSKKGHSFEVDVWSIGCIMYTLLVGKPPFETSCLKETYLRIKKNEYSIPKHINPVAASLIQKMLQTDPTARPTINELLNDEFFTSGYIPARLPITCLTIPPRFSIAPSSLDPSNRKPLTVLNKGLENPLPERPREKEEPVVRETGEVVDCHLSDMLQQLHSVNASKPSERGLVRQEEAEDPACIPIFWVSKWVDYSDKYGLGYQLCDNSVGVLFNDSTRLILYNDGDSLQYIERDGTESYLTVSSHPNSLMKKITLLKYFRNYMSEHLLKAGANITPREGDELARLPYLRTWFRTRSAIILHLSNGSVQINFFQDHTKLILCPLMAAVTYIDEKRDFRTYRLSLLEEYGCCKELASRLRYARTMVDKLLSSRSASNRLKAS
# Tau FP inhib: blocks human tau fibril formation measured by polarization; P10636; K18 P301L tau heparin fibrillization, Alexa594 FP, 6 h; Potency, µM (series often up to 57.7 µM), for the others: top-dose activity, negative = inhibition, usual class: inhibitors; actives 0.39% (n = 280,000); note: nearly all actives have a fitted effect of over 55% in size
#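 Heparin (20 uM) drove fibril formation of recombinant tau K18 P301L, 15 uM unlabeled with 0.24 uM Alexa 594 label, for 6 hr at 37 C in 100 mM sodium acetate pH 7. Fluorescence polarization (555/632 nm) read 1 hr after 30 uM ThT.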
# Tau fluor cs: counter-screen for tau fibril formation inhibitors; tau K18 P301L Alexa594 fluorescence, heparin fibrillization; Potency, µM (top dose mostly 57.7 µM), inactives show at the highest dose activity change, negative = decrease; actives 0.93% (n = 280,000); AID 1463; note: nearly all actives have a fitted effect of over 55% in size
#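 Human tau K18 P301L (15 uM unlabeled, 0.24 uM Alexa 594-labeled) in 100 mM sodium acetate pH 7 with 20 uM heparin, 6 hr at 37 C. ThT 30 uM added, 1 hr ambient; Alexa 594 FP and total fluorescence read at 555/632 nm.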
# Numbers without * were called inactive; ? = inconclusive; . = not tested or not shown; [ ] = another dose, or the depositor's remark. Only some compounds are listed: those with a hit (about 6% of all), similar ones and a draw of the others. Calls come from the whole dose curve; as a rule, active = well fitted curve in the direction sought with a large enough effect; inconclusive = small, poorly fitted or top-dose-only effect, or another doubt; inactive = no such curve, though single readings can be large; an effect the other way counts as inactive or inconclusive. Unless noted, % is set by controls: 0 for no effect and ±100 for the full control effect; potency is the fitted concentration of half-maximal effect.
SMILES,VDR inhibitor,Sfp PPTase inh,Tau fibril ThT,PLK1 PBD block,Tau FP inhib,Tau fluor cs
FC(F)(F)c1cnc(Oc2cccc3ccccc23)c(Cl)c1,9%,-17%,-9%,5%,-4%,-9%
N#Cc1cccc(NC(=O)Nc2cccs2)c1,0%,?,-21%,-13%,6%,?
COC(=O)C(CSCc1ccccc1)NC(=O)CSc1nc(C)cc(=O)[nH]1 (centres undefined),15%,-10%,?,27µM*,0%,-17%
CCNCc1ccccc1OCc1ccccc1,-2%,22%,4%,?,3%,3%
Cc1ccc(N/N=C(\C#N)C(=O)c2ccsc2)cc1,-7%,-3%,14µM*,-16%,10%,?
CC(=O)Nc1ccc2c(c1)ncn2C1CCCCC1,-16%,.,.,3%,.,.
Cc1ccc2oc(=O)c(/C=C(\O)C(C)(C)C)nc2c1,19%,56µM*,?,5%,-4%,-28%
COC(=O)C(=C/C(C)=C/c1cccs1)C(=O)OC,-13%,5%,?,19µM*,13%,-2%
CCN(CC)S(=O)(=O)c1ccc(C(=O)NCCSc2c[nH]c3ccccc23)cc1,-16%,17%,?,4%,16%,?
CCC1CN(C(=O)N2CCC(C(=O)Nc3cc(C)ccc3C)CC2)c2ccccc2O1 (centres undefined),1%,.,-4%,.,1%,-7%
CC1=NNC(=O)C1C(c1cccc(O)c1)C(C#N)C#N (centres undefined),4%,3%,-12%,-7%,-1%,-6%
O=C(Nc1ccc(CN2CCOCC2)cc1)c1ccc(-c2cc(Cl)ccc2Cl)o1,-1%,3%,-7%,-5%,?,?
Cc1sc2nc(CSc3nnnn3-c3ccc(Cl)cc3)[nH]c(=O)c2c1C,-6%,79µM*,?,-10%,-2%,-16%
CCn1c(SCc2nc3sc(C(=O)O)c(C)c3c(=O)[nH]2)nnc1-c1ccc(Cl)cc1,-16%,-2%,-16%,-3%,0%,-2%
CC(OC(=O)/C=C/c1ccc2ccccc2n1)C(=O)NCc1ccccc1 (centres undefined),-7%,.,.,1%,.,.
COc1ccc2cc(CN(Cc3cccs3)Cc3nnnn3Cc3ccccc3)c(=O)[nH]c2c1,9%,0%,-14%,-2%,4%,?
COc1cc(C(=O)Sc2ccc(C)cc2)cc(OC)c1OC,-18%,-13%,?,-9%,-14%,-9%
COc1ccc(N/C=C(\C=C\C#N)S(=O)(=O)c2ccccc2)cc1,-4%,4%,.,-16%,.,.
CCOC(=O)c1c(C)oc2c1cc(O)c1ccccc12,7%,24%,?,-17%,?,-26%
CN1C(=O)Cc2cc(S(=O)(=O)CCC(=O)Nc3ccc(Cl)cc3)ccc21,9%,.,-12%,.,-4%,-22%
CCOC(=O)CNC(=O)c1cc(-c2ccc3c(c2)OCCO3)oc1C,-15%,-10%,-11%,-5%,0%,-4%
Cc1nc(NS(=O)(=O)c2ccccc2)sc1NC(=O)Nc1ccc(Cl)cc1,-10%,79µM*,?,?,11%,?
C[C@@H]1Cc2c(O)c(O)cc(O)c2C(=O)O1,9%,-9%,32µM*,-17%,25µM*,-21%
COc1ccc(Cl)cc1NC(=S)N(Cc1ccccc1C)CC1CCC(C(=O)O)CC1 (centres undefined),6%,56µM*,-11%,30µM*,2%,-11%
O=C(N/N=C/c1cc(Cl)cc([N+](=O)[O-])c1O)C1CC1,-23%,24%,16µM*,-12%,3%,-17%
SMILES,VDR inhibitor,Sfp PPTase inh,Tau fibril ThT,PLK1 PBD block,Tau FP inhib,Tau fluor cs
O=C1C2CCCN2C(=S)N1c1ccccc1 (centres undefined),-6%,-7%,.,13µM*,.,.
CSc1nnc(C)c(/C=C/Nc2ccc(F)cc2)n1,3%,-5%,?,-9%,-6%,-22%
CCSc1n[nH]c2nc3c(c(=O)n12)C1(CCCCC1)Cc1ccccc1-3,?,-26%,-1%,13µM*,1%,-18%
COc1cc(/C=N/NC(=S)NC2CC3CC2C2C=CCC32)ccc1O (centres undefined),3%,24%,?,-4%,13%,11µM*[quencher]
CN(C1CCCCC1)S(=O)(=O)c1ccc(Cl)c(C(=O)O)c1,?,18%,10%,19µM*,-3%,8%
O=C(COC(=O)C1CCC(=O)N1)Nc1ccccc1Br (centres undefined),22µM*,23%,5%,21µM*,1%,7%
Cc1ccc(C)c(C(C)NC(=O)c2ccc(Br)o2)c1 (centres undefined),-11%,50µM*,3%,-20%,1%,0%
O=C(CNCCc1ccc(F)cc1)Nc1cc(F)ccc1F,16%,63µM*,.,-5%,.,.
COc1ccc(Oc2ncc3nc(C)c(=O)n(-c4ccc(OC)cc4)c3n2)cc1,11%,12%,.,.,.,.
COC(=O)C[C@H]1C[C@H]2c3cc(NS(=O)(=O)c4ccc(OC)cc4)ccc3O[C@H]2[C@H](CO)O1,.,.,.,-7%,.,.
CC(C)Oc1ccc(CNC(=O)c2ccc(NC(=O)N3CCSc4ncccc43)cc2)cc1,7%,.,-17%,.,-7%,-29%
O=[N+]([O-])c1ccc(N/N=C\c2cccn2-c2ccccc2)nc1,-2%,?,7.1µM*,18%,16%,16µM*[quencher]
Cc1ccc(-c2nn(-c3cccc(F)c3)cc2CN2CCN(c3ccccn3)CC2)o1,-33%,40µM*,?,-18%,-6%,-26%
C[C@@H]1C=C[C@](Cc2ccccc2)(C(=O)NCCCNc2ncc(C(F)(F)F)cc2Cl)N1C(=O)c1ccccc1,.,9%,?,.,8%,-14%
COc1ccc(CN2CCNC(=O)C2CC(=O)N(C)Cc2nccs2)c(OC)c1 (centres undefined),-16%,17%,.,27µM*,.,.
CC(C)(C)c1cc(CCC(=O)NCc2ccccn2)cc(C(C)(C)C)c1O,15%,7%,.,-1%,.,.
CCNc1ncc2nc(-c3ccc(OC)cc3)c(=O)n(Cc3cccs3)c2n1,-11%,-8%,.,.,.,.
Cc1ccc2cc(C(c3nnnn3C3CCCC3)N3CCN(c4ccc(F)cc4)CC3)c(=O)[nH]c2c1 (centres undefined),6%,35µM*,?,0%,-15%,-19%
Nc1c(Cl)cc2c(c1Br)Cc1ccccc1-2,13%,.,.,-1%,.,.
O=C1NN(c2ccc(Cl)c(Cl)c2)C(=O)/C1=C/c1ccc(-c2ccccc2C(=O)O)o1,45µM*,25%,.,19µM*,.,.
CCOC(=O)c1c(-c2ccc(C)o2)csc1NC(=O)CSc1nnc(C)s1,-18%,22µM*,?,-9%,-11%,-18%
Cc1ccc(-c2csc(=S)n2CC(=O)OCC(=O)NCc2ccco2)cc1,-12%,22µM*,-16%,-16%,-2%,-2%
O=C(NCc1ccc(Cl)cc1)c1ccc(NC(=O)N2CC3CCCN3c3ccccc32)cc1 (centres undefined),9%,.,-12%,.,13%,?
COc1ccccc1NC(=O)c1cc2c(-c3ccccc3)nn(-c3ccccc3)c2s1,9%,.,-4%,.,?,-24%
